Experimental findings from PubChem BioAssay (NCATS) are described below.

Results filed as inconclusive are left out. A call without a number means that no potency is given here. Active and inactive are the calls of the source. Calls follow the shape of the dose curve; as a rule, active = well fitted activation curve with a large enough effect; inconclusive = small, poorly fitted or top-dose-only effect; inactive = flat fitted curve, though single readings scatter.

The nature of the first assay: Cellular Toxicity (caspase-3) HepG2 (AID 654).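 Also: cells exposed to compound for 16 hours before reading.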 To be noted: HepG2 caspase-3 activation, luminescence, 0% = DMSO only, 100% = tamoxifen; series mostly up to 92.2 µM. In a few lines:
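Luminescent Caspase-Glo 3/7 readout after 16 hr compound exposure of human hepatocellular carcinoma HepG2 cells at 37 °C; qHTS concentration-response, normalized DMSO = 0%, 100 uM tamoxifen = 100%; AC50 by standard Hill equation.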
Regarding `Oc1cccc(Cl)c1Cl`, the compound was called inactive. For `CCC/C=N/O`, the compound was called inactive. Still for that read-out and setting: the value for `Nc1cccc2ccccc12` was “inactive”. Take `Cc1cnc[nH]1`: the result was inactive. The same measure, in the same setting: the value for `CN(C)N=O` was “inactive”; that for `COc1c(C(C)(C)C)cc([N+](=O)[O-])c(C)c1[N+](=O)[O-]` was “inactive”; that for `C=C(Cl)CCl` was “inactive”. Take `ClCCOCOCCCl`: the result was inactive. For `CC12CC1(C)C(=O)N(c1cc(Cl)cc(Cl)c1)C2=O` (stereo unspecified), the compound was classed as inactive.

Consider `CC(C)(Cl)[N+](=O)[O-]`, for which the compound was classed as inactive. Consider `CCCCOCC1CO1` (stereo unspecified), for which the result was inactive. As for `O=C(O)c1cccc(Cl)c1`, the compound was called inactive. On the same count and under the same terms, the value for `C1CC2OC2CC1C1CO1` (stereo unspecified) was “inactive”; that for `ClCCOCCCl` was “inactive”. Same read-out and setting: with `CC(C)C#N` the entry was “inactive”; with `Cl/C=C\Cl`, “inactive”; with `c1ccc2c(c1)CCNC2`, “inactive”. For `O=[N+]([O-])c1ccc(Cl)c(Cl)c1Cl`, the result was inactive.

On to `N#CCCC#N`, for which the compound was called inactive.

Take `Cc1ccccc1[N+](=O)[O-]`: the compound was classed as inactive.

`OCCBr`: the outcome was inactive. As for `C=CC(=O)OCCN(C)C`, the compound was classed as inactive. Still for that read-out and setting: the value for `CC(C)(C)C(O)(CCc1ccc(Cl)cc1)Cn1cncn1` (stereo unspecified) was “inactive”; that for `CN=C=O` was “inactive”. As for `c1ccc(C2CO2)cc1` (stereo unspecified), the outcome was inactive.

Regarding `CCCCCC[N+](=O)[O-]`, the outcome was inactive. In the case of `OCC(Cl)CCl` (stereo unspecified), the result was inactive. For the compound `COc1ccc(C=O)cc1`, the call was inactive. Consider `Nc1ccc(Cl)c(Cl)c1`, for which the result was inactive. Take `CC(=O)[O-].CC(=O)[O-].CC(=O)[O-].[Cr+3]`: the call was inactive. Consider `CC(=O)CCC(C)=O`, for which the result was inactive.

As to `C=CC(=O)OCC(CC)CCCC` (stereo unspecified), the outcome was inactive. With `CC(C#N)CCC#N` (stereo unspecified), the result was inactive.

The nature of another assay: Cellular Toxicity (caspase-3) Jurkat (AID 655).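 Also: cells exposed to compound for 16 h at 37 °C before reading.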 Also: potency is read from the fitted curve at half-maximal effect. The settings on record: Jurkat caspase-3 activation, luminescence; caspase-3 activation: at 92.2 µM (top of the series), DMSO = 0%, tamoxifen = 100%. The gist of the method:
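Jurkat cells (5000/well) in complete medium were treated with compounds for 16 hr at 37 °C, then Caspase-Glo 3/7 luminescence was read after 20 min at room temperature. Data normalized to DMSO (basal) and 100 uM tamoxifen (100%); AC50 from Hill fit.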
For the compound `Oc1cccc(Cl)c1Cl`, the caspase-3 activation is 0.319% (inactive).

In the case of `Nc1cccc2ccccc12`, the Potency is 25.1 µM (active).

As for `CN(C)N=O`, the caspase-3 activation was 0.809% (inactive). As for `COc1c(C(C)(C)C)cc([N+](=O)[O-])c(C)c1[N+](=O)[O-]`, the caspase-3 activation was -1.52% (inactive). On the same count and under the same terms, the value for `ClCCOCOCCCl` was -0.171% (inactive). For `CC12CC1(C)C(=O)N(c1cc(Cl)cc(Cl)c1)C2=O` (stereo unspecified), the caspase-3 activation is -1.16% (inactive).

As to `CC(C)(Cl)[N+](=O)[O-]`, the caspase-3 activation was 0.332% (inactive). `Cl/C=C/Cl`: the caspase-3 activation is -1.85% (inactive). Take `CCCCOCC1CO1` (stereo unspecified): the caspase-3 activation was -0.958% (inactive). Consider `O=C(O)c1cccc(Cl)c1`, for which the caspase-3 activation is -2.79% (inactive). The same measure, in the same setting: the value for `Brc1cccc(-c2ccccc2)c1` was 1.47% (inactive); that for `Oc1c(Cl)cccc1Cl` was 2.96% (inactive); that for `ClCCOCCCl` was -0.264% (inactive). `Cl/C=C\Cl`: the caspase-3 activation was 0.747% (inactive). On to `c1ccc2c(c1)CCNC2`, for which the caspase-3 activation was 0.933% (inactive). On the same count and under the same terms, with `CCBr` the figure was -0.439% (inactive). As to `O=[N+]([O-])c1ccc(Cl)c(Cl)c1Cl`, the caspase-3 activation was -0.417% (inactive).

Regarding `N#CCCC#N`, the caspase-3 activation was -0.151% (inactive). With `Cc1ccccc1[N+](=O)[O-]`, the caspase-3 activation is 0.646% (inactive). Turning to `OCCBr`, the caspase-3 activation was -0.73% (inactive). Turning to `C=CC(=O)OCCN(C)C`, the caspase-3 activation was 1.53% (inactive). On to `CC(C)(C)C(O)(CCc1ccc(Cl)cc1)Cn1cncn1` (stereo unspecified), for which the caspase-3 activation was 2.58% (inactive). As to `N#CCCCCC#N`, the caspase-3 activation was -0.898% (inactive). As to `CN=C=O`, the caspase-3 activation is -0.0583% (inactive). With `c1ccc(C2CO2)cc1` (stereo unspecified), the caspase-3 activation is 1.66% (inactive). As for `CCCCCC[N+](=O)[O-]`, the caspase-3 activation was 0.0633% (inactive).

On to `OCC(Cl)CCl` (stereo unspecified), for which the caspase-3 activation is 2.02% (inactive). As to `COc1ccc(C=O)cc1`, the caspase-3 activation was -0.692% (inactive).

Regarding `Nc1ccc(Cl)c(Cl)c1`, the caspase-3 activation is 0.952% (inactive).

Take `CC(=O)[O-].CC(=O)[O-].CC(=O)[O-].[Cr+3]`: the caspase-3 activation was 0.251% (inactive). As to `CC(=O)CCC(C)=O`, the caspase-3 activation was 0.378% (inactive). Take `C=CC(=O)OCC(CC)CCCC` (stereo unspecified): the caspase-3 activation is -0.0566% (inactive). Consider `CC(C#N)CCC#N` (stereo unspecified), for which the caspase-3 activation was 0.213% (inactive).
